Out of some 420,000 compounds screened, about 64,000 (15%) were called active. Inconclusive results (about 27%) are left out. Calls come from the whole dose curve; as a rule, active = well fitted inhibition curve with a large enough effect; inconclusive = small, poorly fitted or top-dose-only effect; inactive = flat fitted curve, though single readings scatter. These entries were drawn from the full list. Entries that show only a call come without a potency.
Potency is the fitted concentration of half-maximal effect.

A short description of this test: qHTS for Inhibitors of human tyrosyl-DNA phosphodiesterase 1 (TDP1): qHTS in cells in absence of CPT. Note: nearly all actives have a fitted effect of over 55% in size. Particulars: DT40 Tdp1-/- hTDP1 cells, no CPT, ATP luminescence, 48 h; activity change, negative = growth inhibition: at 46.2 µM (top of the series). An outline of the steps: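 Seeded 400 DT40-hTDP1 cells/well (vehicle DMSO, no 20 nM CPT); pinned compounds; ≥48 hr at 37 °C; CellTiter-Glo luminescence as viability measure.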
(In general: Quantitative high-throughput screening tests each substance at several concentrations.)
Consider `O=C(OCc1ccc([N+](=O)[O-])cc1)C1CC(=O)N(Cc2ccccc2Cl)C1` (stereo not drawn), for which the Potency entry is “inactive”.

For `CCC(=O)N(Cc1cc2cc(OC)ccc2[nH]c1=O)c1ccccc1C`, the Potency result is “inactive”.

Turning to `O=S(=O)(NCCc1nnc2ccc(SCc3ccc(Cl)cc3Cl)nn12)c1ccccc1`, the Potency is 14.6 µM (active).

Consider `Cc1ccccc1S(=O)(=O)N1[C@@H](c2cccc(Cl)c2)C(C(=O)OC(C)(C)C)=CC[C@H]1c1ccc(Cl)cc1`, for which the Potency is 16.4 µM (active).

For `COC(=O)C[C@@H]1C=C[C@@H](NC(=O)c2cccnc2)[C@@H](CO)O1`, the Potency entry was “inactive”.

Regarding `CCCCCCNC(=O)CSc1nccn1Cc1ccccc1`, the Potency entry was “inactive”.

For the compound `N[C@@H](C(=O)O)c1ccc(P(=O)(O)O)cc1`, the Potency entry was “inactive”.

As for `COCCn1c(=O)c(C)nc2cnc(N(C)C)nc21`, the Potency result was “inactive”.

On to `Cc1ccc(O)c(CCc2ccccc2)n1`, for which the Potency entry is “inactive”.

On to `COc1ccc(C(=O)CN2C(=O)NC3(CCc4ccccc43)C2=O)c(OC)c1` (stereo not drawn), for which the Potency entry is “inactive”.

Consider `COc1ccc(S(=O)(=O)Nc2cccnc2)c(Cl)c1Cl`, for which the Potency result was “inactive”.

In the case of `CC(C)CCNC(=O)CSc1nc2ccccc2nc1Cc1ccc(Cl)cc1`, the Potency entry was “inactive”.

For the compound `O=C(COc1cc(Cl)c(Cl)cc1Cl)NCCc1ccccn1`, the Potency entry was “inactive”.

Turning to `COc1ccc(N2CCN(Cc3nc4c(c(=O)[nH]c(=O)n4C)n3Cc3ccc(Cl)cc3)CC2)cc1`, the Potency result is “inactive”.

For the compound `COc1ccc(NC(=O)N(C)C[C@@H]2OCc3cn(nn3)CCCC(=O)N([C@H](C)CO)C[C@H]2C)c(OC)c1`, the Potency entry is “inactive”.

In the case of `CC1Cc2cc(S(=O)(=O)CCC(=O)NCc3ccc(Cl)cc3)ccc2N1C(=O)C1CC1` (stereo not drawn), the Potency was 4.61 µM (active).

`Cc1cc(C)c(C#N)c(SCc2ccc3c(c2)OCO3)n1`: the Potency entry was “inactive”.

In the case of `O=C(NC(c1ccc(Cl)cc1)c1cnccn1)C1CCN(Cc2ccc(Cl)cc2)CC1` (stereo not drawn), the Potency is 20.6 µM (active).

As for `COC(=O)C[C@H]1C=C[C@H](NC(=O)c2ccc(F)cc2)[C@@H](CO)O1`, the Potency result was “inactive”.

As for `COc1cccc(C(=O)NCCSc2ccc(Br)cc2)c1`, the Potency result is “inactive”.

Regarding `CCOC(=O)/C(C#N)=C/c1ccc(N2CCN(Cc3ccccc3)CC2)cc1`, the Potency was 20.6 µM (active).

For the compound `CCCCS(=O)(=O)c1oc(-c2cccs2)nc1S(=O)(=O)c1ccccc1`, the Potency is 1.16 µM (active).

Take `CCOC(=O)c1oc2ccccc2c1NC(=O)c1cccs1`: the Potency result was “inactive”.

Consider `CC1(OC(=O)CCc2ccccc2)C(=O)C=C2C=C(c3ccc(C#N)cc3)N(CCc3ccccn3)C=C2C1=O` (stereo not drawn), for which the Potency entry is “inactive”.

Take `O=C(O)CCn1c(O)c(C=C2N=c3ccccc3=N2)sc1=S`: the Potency was 18.4 µM (active).

With `N#CCCn1c(=O)c(-c2cc(F)cc(F)c2)nc2cnc(Oc3ccccc3)nc21`, the Potency entry is “inactive”.

Take `COc1ccc(S(=O)(=O)N2CCN(C(=O)N(C)C)C2C)cc1` (stereo not drawn): the Potency result is “inactive”.

Consider `O=C(CSCc1ccccc1)N1CCc2ccccc21`, for which the Potency entry was “inactive”.

For `Cc1nnc(SC(C)C(=O)c2c[nH]c3ccccc23)n1C1CC1` (stereo not drawn), the Potency result is “inactive”.

As to `CC(C)C(C)(C#N)NC(=O)CSc1nncn1-c1ccccc1` (stereo not drawn), the Potency result is “inactive”.

Take `COc1ccc(NC(=O)C2CCC(CNS(=O)(=O)c3csc(C(N)=O)c3)CC2)cc1OC` (stereo not drawn): the Potency entry is “inactive”.

Turning to `COCc1c(N)c(C)nc(Cl)c1C#N`, the Potency entry is “inactive”.

On to `Cc1cccc(N(CC(=O)N2CCCC2)S(C)(=O)=O)c1C`, for which the Potency result is “inactive”.

Take `O=C(CCc1ccc(O)cc1)NN=Cc1cc(Br)ccc1O`: the Potency is 5.8 µM (active).

With `Cc1cc(-c2ccc(/C=N/n3cnnc3)o2)c([N+](=O)[O-])cc1C`, the Potency result is “inactive”.

Consider `O=C(c1ccncc1)c1ccc([N+](=O)[O-])cc1`, for which the Potency entry is “inactive”.

Turning to `Nc1c(N(CCCO)C(=O)C2CCCC2)c(=O)[nH]c(=O)n1Cc1ccccc1`, the Potency result was “inactive”.

Take `O=C(N/N=C/c1ccc(O)cc1)/C(=C/c1ccc([N+](=O)[O-])cc1)NC(=O)c1ccccc1`: the Potency entry is “inactive”.

For the compound `CNS(=O)(=O)c1ccc(N2CCCC2=O)c([N+](=O)[O-])c1`, the Potency entry was “inactive”.

For `CC(=O)NN1C(=O)c2ccccc2NC1c1ccccc1` (stereo not drawn), the Potency entry was “inactive”.

As to `CCn1cc(C(=O)N2CC(C)CC(C)C2)c(=O)c2cc(S(=O)(=O)N3CCCC3)ccc21` (stereo not drawn), the Potency result was “inactive”.

In the case of `COCC(C)NC(=O)CSc1nc2nn(-c3ccccc3)c(=O)c-2c2n1CCCCC2` (stereo not drawn), the Potency result was “inactive”.

With `C=C1c2cc(CC)ccc2NC(=O)N1c1ccc(C)cc1`, the Potency result is “inactive”.

For `CCSc1nc(O)c(C(c2cccc(OC)c2)c2c(O)nc(SCC)[nH]c2=O)c(=O)[nH]1`, the Potency result is “inactive”.

`O=C(Nc1cccc(S(=O)(=O)Nc2ccc(Cl)cc2)c1)c1ccc2c(c1)OCCO2`: the Potency was 10.3 µM (active).

With `COCCn1c(=O)[nH]c2cc(C(=O)NCc3cccnc3)ccc2c1=O`, the Potency entry is “inactive”.

Take `Cn1nccc1C(=O)NCC1CCC2(CCN(Cc3c(O)ccc4ccccc34)CC2)O1` (stereo not drawn): the Potency entry was “inactive”.

Consider `O=C(O)CCc1cccnc1`, for which the Potency result was “inactive”.

Regarding `Brc1ccccc1C1Nc2cccc3cccc(c23)N1`, the Potency entry was “inactive”.

As to `CCOC(=O)c1ccc(N2C(=O)c3n[nH]c(C)c3C2c2ccc(O)c(OC)c2)cc1` (stereo not drawn), the Potency is 18.4 µM (active).

Turning to `CCc1nc(SCC(=O)Nc2ccccc2OC)n[nH]1`, the Potency result was “inactive”.

As for `O=C1CC[C@@H]2CC3(C[C@@H]4CCN1[C@H]24)Nc1cc([N+](=O)[O-])ccc1NC3=NC1CCCCC1` (stereo partly drawn), the Potency result was “inactive”.

In the case of `COc1ccc(Nc2nc(N)nc(CSC(=S)N3CCC(C)CC3)n2)cc1`, the Potency result was “inactive”.

As to `CN1CCCN(C(=O)C2CCCCC2)CC1`, the Potency result was “inactive”.

With `Cc1ccccc1NC(=O)c1c(NC(=O)c2ccccc2F)sc2c1CCC(C)C2` (stereo not drawn), the Potency entry is “inactive”.

In the case of `Cn1c(N)c(C(=O)COC(=O)/C=C/c2cccc(C(F)(F)F)c2)c(=O)n(C)c1=O`, the Potency result was “inactive”.

For `CCCNC(=O)C1(C)CCCN(C(=O)c2cccc(OC(C)=O)c2C)C1` (stereo not drawn), the Potency entry is “inactive”.

Regarding `Cc1ccc(S(=O)(=O)NC2(C(F)(F)F)NC(=O)N(CCc3ccccc3)C2=O)cc1` (stereo not drawn), the Potency entry is “inactive”.

With `Cc1cccc(NC(=O)CSc2nnc(-c3ccco3)o2)c1`, the Potency result was “inactive”.

For `C=CCNC(=O)COc1coc(CN2CCN(Cc3ccccc3)CC2)cc1=O`, the Potency result was “inactive”.

`COc1cc(/C=C/C2=CC(C)(C)NC(=S)N2)cc(OC)c1OC`: the Potency result is “inactive”.

Regarding `CC(Nc1nc(N2CCOCC2)nc2ccccc12)c1ccccc1` (stereo not drawn), the Potency was 18.4 µM (active).

As for `CC(=O)Nc1ccc(OCC(=O)NCc2ccc(C)cc2)cc1`, the Potency entry is “inactive”.

As to `O=C(CSc1nccn1Cc1ccc(Cl)cc1)NCc1ccccc1`, the Potency was 29.1 µM (active).

With `c1ccc(-c2cc(-c3nnc4sc(-c5ccccn5)nn34)[nH]n2)cc1`, the Potency was 13 µM (active).

Consider `Cc1ccc(C)c(NC(=O)CSc2nc3c(oc4ccccc43)c(=O)n2-c2ccccc2)c1`, for which the Potency was 10.3 µM (active).

On to `COc1ccc(-c2nn3c(=O)cc(CN4CCN(C(=O)c5ccc(OC)c(OC)c5)CC4)nc3s2)cc1`, for which the Potency result is “inactive”.

As for `OCC1(CO)CC2(C1)CC(CO)(CO)C2`, the Potency entry was “inactive”.
